Among the data in PubChem BioAssay (NCATS) are max response and Potency values, retold here.

Where “and” joins values, the source holds several entries; their conditions need not be identical. Identical values can stand only once. Records with an inconclusive call do not appear. A number with no mark means an inactive call. Calls of active or inactive are those of the source. The call rests on the fitted dose curve; in most records, active means well fitted inhibition curve with a large enough effect; inconclusive means small, poorly fitted or top-dose-only effect; inactive means flat fitted curve, though single readings scatter. Where a SMILES comes first, the peptide text is derived from it. Bridges are numbered along the chain shown (N, C = ends). [ ]: non-standard residue; d: D form. The star is where a group is joined. X2 = CC[C@H](C)CCCCC(=O)*; Dab = NCC[C@H](N)C(=O)O
On the % scale 0 is the no-effect control and ±100 the full control effect; potency means the concentration at half of the fitted maximal effect.

For this experiment, the system named is KB-3-1. Put plainly: Cytotoxic Profiling of Annotated Libraries Using Quantitative High-Throughput Screening (AID 1296008). Further: nearly all actives have a fitted effect of over 60% in size. Conditions: Five cell lines viability, CellTiter-Glo ATP luminescence, 48-72 h; max response: active compounds read low. The method, boiled down: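 Compounds were pin-transferred onto cells and incubated 48 or 72 hr at 37 degree Celsius, 95% humidity. CellTiter-Glo was added, plates sat 10 min at room temperature, then ATP-coupled luminescence was imaged as the viability read-out.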
In general terms: In ATP-based viability assays light output follows the ATP content of the culture.
Consider `FC(F)(F)C(F)(F)C(F)(F)C(F)(F)C(F)(F)C(F)(F)F`, for which the max response was 6.4%.
Still for that read-out and setting: the value for `CC[C@H]1OC(=O)[C@H](C)[C@@H](O[C@H]2C[C@@](C)(OC)[C@@H](O)[C@H](C)O2)C(C)[C@@H](O[C@@H]2O[C@H](C)C[C@H](N(C)C)[C@@H]2O)[C@](C)(OC)C[C@@H](C)C(=O)[C@H](C)[C@@H](O)[C@]1(C)O` (stereo not given in full) was -4.62%; that for `CC(C)(C)C(=O)OCC(=O)[C@H]1CC[C@H]2[C@@H]3CCC4=CC(=O)CC[C@]4(C)[C@H]3CC[C@]12C` was -9.73%.
On the same count and under the same terms, the same measure for `C=CC(C)(O)CC/C=C(\C)CCC=C(C)C` (stereo not given): 0.0537%.
Take `C[C@H]1[C@@H](OC(=O)CCC(=O)O)O[C@@H]2OC3(C)CC[C@H]4[C@H](C)CC[C@@H]1[C@@]24OO3`: the Potency was 16.4 µM (active).
Regarding `Cc1cccc(C)c1NC(=O)C1CCCCN1C` (stereo not given), the max response was -1.09%.
As for `CCCCCCCCCC(=O)NO`, the max response is -3.47% and -15%.
Regarding `O=C1CCC(=O)N1CO`, the max response is -1.35%.
As for `NC[C@H]1O[C@H](O[C@H]2[C@H](O)[C@@H](O[C@H]3O[C@H](CO)[C@@H](O)[C@H](N)[C@H]3O)[C@H](N)C[C@@H]2N)[C@H](O)[C@@H](O)[C@@H]1O`, the max response was 14.5%.
In the case of `Cc1ncc(COP(=O)(O)O)c(CN)c1O`, the max response is -6.16%.
As for `CCCCC[C@H](O)/C=C/[C@H]1[C@H](O)CC(=O)[C@@H]1CCCCCCC(=O)O`, the max response was 3.75%.
Consider `C=C1CC[C@H](O)C/C1=C\C=C1/CCC[C@]2(C)[C@@H]([C@H](C)CCCC(C)C)CC[C@@H]12`, for which the max response is -5.93%.
`CCOC(=O)c1cc(-c2ccccc2)nc2ccc(C)cc12`: the max response is 3.5%.
On to `COc1ccc(/C=C/C(=O)OCCC(C)C)cc1`, for which the max response was -0.838%.
Same read-out and setting: the same measure for `O=C(O)COc1ccccc1/C=N/NC(=O)c1ccncc1`: 4.6%; for `CCN(CC)CCOc1ccccc1OC`: 3.77%; for `Nc1nc2c(c(=O)[nH]1)N(C=O)C(CNc1ccc(C(=O)N[C@@H](CCC(=O)O)C(=O)O)cc1)CN2` (stereo not given in full): 0.559%.
In the case of `c1ccc2ccccc2c1`, the max response was -0.155%.
As for `CCOC(=O)c1c[nH]c2cc(OCC(C)C)c(OCC(C)C)cc2c1=O`, the max response is 5.44%.
In the case of `CCCCCCCCCCCC(=O)OC[C@@H](O)C1OC[C@H](O)[C@H]1O` (stereo not given in full), the max response was 3.33%.
Take `CC(C)[C@H](N)C(=O)OCC(CO)OCn1cnc2c(=O)[nH]c(N)nc21` (stereo not given in full): the max response was 3.14%.
For the compound `CN(Cc1ccccc1)Cc1ccccc1`, the max response is 19.7%.
Take `CCC(C(=O)NC(N)=O)c1ccccc1` (stereo not given): the max response is 4%.
Consider `O=C1c2ccccc2C(=O)C1c1ccc(F)cc1`, for which the max response is -8.05%.
With `CC[C@H](C)CCCCC(=O)N[C@@H](CCN)C(=O)N[C@H](C(=O)N[C@@H](CCN)C(=O)N[C@H]1CCNC(=O)[C@@H]([C@H](C)O)NC(=O)[C@H](CCN)NC(=O)[C@H](CCN)NC(=O)[C@H](CC(C)C)NC(=O)[C@@H](CC(C)C)NC(=O)[C@H](CCN)NC1=O)[C@@H](C)O` (X2-[Dab]T[Dab][Dab][Dab][dL]L[Dab][Dab][dT]; lactam 4-C), the max response was -9.96%.
For `CC(CNC(=O)c1cccnc1)NC(=O)c1cccnc1` (stereo not given), the max response is -1.27%.
Turning to `O.O.O.O.O.O.O.O=S(=O)([O-])[O-].[Co+2]`, the max response is -0.614%.
As to `CC(C)C1=CC2=CC[C@@H]3[C@](C)(CCC[C@@]3(C)C(=O)O)[C@H]2CC1`, the max response was -11.9%.
Turning to `FC(F)(F)C(F)(F)C(F)(F)C(F)(F)C(F)(F)F`, the max response is -12.9%.
Turning to `O=C(CCCN1CCN2CCCC2C1)c1ccc(F)cc1` (stereo not given), the max response was 3.11%.
Take `NS(=O)(=O)c1cc2c(cc1Cl)NC(Cc1ccccc1)NS2(=O)=O` (stereo not given): the max response is -0.731%.
On the same count and under the same terms, the value for `Cc1ccccn1` was -6.48%; that for `Cc1cc(C)c(NC(=O)C[C@H](CC(=O)O)c2cccc3ccccc23)c(C(=O)N2CCC3(CCCC3)CC2)c1` was -2.39%; that for `CN[C@H](CC(C)C)C(=O)N[C@H]1C(=O)N[C@@H](CC(N)=O)C(=O)N[C@H]2C(=O)N[C@H]3C(=O)N[C@H](C(=O)N[C@@H](C(=O)O)c4cc(O)cc(O)c4-c4cc3ccc4O)[C@H](O)c3ccc(c(Cl)c3)Oc3cc2cc(c3O[C@@H]2O[C@H](CO)[C@@H](O)[C@H](O)[C@H]2O[C@H]2C[C@](C)(N)C(O)[C@H](C)O2)Oc2ccc(cc2Cl)[C@H]1O` (stereo not given in full) was 9.66% and -29.2%.
For `CO[C@@]1(NC(=O)C2SC(=C(C(N)=O)C(=O)O)S2)C(=O)N2C(C(=O)O)=C(CSc3nnnn3C)CS[C@@H]21` (stereo not given in full), the max response was 1.97%.
For `CO/N=C(\C(=O)N[C@@H]1C(=O)N2C(C(=O)O)=C(CSC(=O)c3ccco3)CS[C@H]12)c1csc(N)n1`, the max response was 1.31%.
As to `CC(=O)Nc1ccc(OC(=O)c2ccccc2O)cc1`, the max response was -18%.
Turning to `C=CC(=O)O`, the max response is -9.21%.
Consider `C[C@@H]1O[C@@H](OC[C@H]2O[C@@H](Oc3c(-c4ccc(OCCO)c(OCCO)c4)oc4cc(OCCO)cc(O)c4c3=O)[C@H](O)[C@@H](O)[C@@H]2O)[C@H](O)[C@H](O)[C@H]1O`, for which the max response is -2.8%.
For the compound `CCC(=O)c1ccc2c(c1)N(CCCN1CCN(CCO)CC1)c1ccccc1S2`, the max response was -13.4%.
